This passage reports growth inhibition results from PubChem BioAssay.

The structures appear in SMILES notation. A number with no mark means an inactive call. The source made the active and inactive calls.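 The calls were made as follows: active = growth inhibition above 50% at the single 2 µM test dose, taken to imply half-maximal potency below 2 µM; inactive = the rest.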

The assay is described as follows: antimalarial activity against Dd2 strain (AID 2302).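 Also: 0% = DMSO untreated growth and 100% = chloroquine plus artemisinin killed control.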 Conditions: P. falciparum Dd2 in RBCs, LDH growth readout, 72 h; at 2 µM; active compounds read high.
Regarding `CCCOc1cc2c(cc1OCCC)C(C=Cc1ccc(Cl)cc1Cl)=NC(C)C2` (stereo not given), the growth inhibition is 75% (active).

As to `Cc1[nH]c(C)c(-c2ccc(Oc3cccc(C(F)(F)F)c3)cc2)c(=O)c1Br`, the growth inhibition is 97% (active).

With `COc1cc(Cc2cnc3nc(N)nc(N)c3c2C)cc(OC)c1OC`, the growth inhibition is 98% (active).

Turning to `CCNC(=O)CCc1cccc(Br)c1`, the growth inhibition was 54% (active).

With `NC(N)=NC(=O)Nc1ccc(Cl)c([N+](=O)[O-])c1`, the growth inhibition is 9%.

With `Cc1ccc2ccncc2c1N`, the growth inhibition was 4%.

With `CCOc1cc2ncnc(Nc3ccc(OCc4c(Cl)cccc4Cl)c(OC)c3)c2cc1OCC`, the growth inhibition was 12%.

On to `CC(=O)Oc1c(Cl)c(C)nc(C)c1-c1ccc(Oc2ccc(OC(F)(F)F)cc2)cc1`, for which the growth inhibition was 98% (active).

As for `Nc1ccncc1C(=O)NCCCCN1CCN(c2nsc3ccccc23)CC1`, the growth inhibition was 9%.

With `CCCc1cc2c3c(N)nc(N)nc3ccc2n1CC`, the growth inhibition was 6%.

`Cc1[nH]c(C)c(-c2ccc(Oc3ccc(Cl)cc3)cc2)c(=O)c1Cl`: the growth inhibition was 16%.

`COc1ccc(Cc2c(Cl)nc3nc(N)nc(N)c3c2C)cc1`: the growth inhibition is 3%.

Take `Nc1nc(N)c2c(ccc3c2ccn3Cc2ccc3c(c2)OCO3)n1`: the growth inhibition was 95% (active).

Take `Cc1nc2nc(N)nc(N)c2c(C)c1Cc1ccc([N+](=O)[O-])cc1`: the growth inhibition is 11%.

As to `C=CCn1ccc2c3c(N)nc(N)nc3ccc21`, the growth inhibition was 91% (active).

Regarding `CCC(=C(CC)c1ccc(O)c(CNC2CCCCC2)c1)c1ccc(O)c(CNC2CCCCC2)c1`, the growth inhibition is 100% (active).

Take `Nc1ncc(-c2ccc(S(=O)(=O)Nc3ccc(C(=O)N[C@@H](CCC(=O)O)C(=O)O)cc3)cc2)c(=O)[nH]1`: the growth inhibition is 0%.

On to `COc1ccc2c(=O)c(Br)c(C)[nH]c2c1`, for which the growth inhibition was 74% (active).

As to `CCCN(c1ccc(O)c(CN2CCCCC2)c1)c1ccc([N+](=O)[O-])cn1`, the growth inhibition is 96% (active).

On to `Cn1c(=N)cc(-c2cccc(I)c2)c2c(=O)[nH]c(N)nc21`, for which the growth inhibition is 75% (active).

As to `Cc1cc(=O)c(-c2ccc(Oc3ccc(OC(F)(F)F)cc3)cc2)c(C)[nH]1`, the growth inhibition is 61% (active).

Consider `NC(N)=NC(=O)Nc1cc(Br)c(Cl)c(C(F)(F)F)c1`, for which the growth inhibition is 91% (active).

For `Cc1cccc(Cn2ccc3c4c(N)nc(N)nc4ccc32)c1`, the growth inhibition was 98% (active).

As to `CC(C)Cn1ccc2c3c(N)nc(N)nc3ccc21`, the growth inhibition is 96% (active).

Consider `Cc1cc(=O)c(-c2ccc(OCc3ccc(Cl)cc3)cc2)c(C)[nH]1`, for which the growth inhibition is 76% (active).

With `FC(F)(F)c1ccc2c(NCCCNc3ccnc4cc(C(F)(F)F)ccc34)ccnc2c1`, the growth inhibition is 101% (active).

In the case of `Nc1nc(N)c2c(ccc3c2cnn3Cc2cccnc2)n1`, the growth inhibition was 96% (active).

Regarding `CC(C)Cn1cc2c(ccc3nc(N)nc(N)c32)n1`, the growth inhibition was 2%.

Consider `CCCCCCCc1c(C)[nH]c2ccc(F)cc2c1=O`, for which the growth inhibition is 96% (active).

Regarding `Cc1[nH]c(C)c(-c2ccc(Oc3ccccc3)cc2)c(=O)c1Br`, the growth inhibition is 97% (active).

Regarding `CN(C)S(=O)(=O)n1ccc2c3c(N)nc(N)nc3ccc21`, the growth inhibition was -3%.

As to `CCN(C)C(=O)n1ncc2c3c(N)nc(N)nc3ccc21`, the growth inhibition was 0%.

For the compound `CCCCNCc1cc(Cl)c2ccccc2c1O`, the growth inhibition is 100% (active).

For the compound `Cc1[nH]c(C)c(-c2ccc(Oc3cc(Cl)cc(Cl)c3)cc2)c(=O)c1Br`, the growth inhibition was 97% (active).

As for `COc1ccc(-c2cnc(N)nc2N)cc1Cl`, the growth inhibition was 1%.

For `COc1cc(Cc2cnc(N)nc2N)cc(OCCCCNS(=O)(=O)C(F)(F)F)c1OC`, the growth inhibition is -5%.

As for `CCC(C)c1cnc2nc(N)nc(N)c2c1C` (stereo not given), the growth inhibition was 1%.

Take `Cc1ccccc1OCCCc1c(C)nc(N)nc1N`: the growth inhibition is 1%.

Turning to `COCCOCCOCCn1ccc2c3c(N)nc(N)nc3ccc21`, the growth inhibition is 0%.

Take `Nc1nc(N)c2c(ccc3c2ccn3Cc2ccc(Br)cc2)n1`: the growth inhibition was 98% (active).
